The supplement of paper PMC10646978
± gives the standard deviation.

Experiments:
Conditions in all cases: modulator concentration 10 µM
[1] = tested on: RAW-Dual (murine macrophage reporter line); experiment: NF-kB reporter (SEAP) activity fold change vs agonist alone; higher = enhanced NF-kB activity
Outline: (§1)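 RAW-Dual murine macrophage reporter cells were plated at 50 000 per well in 384-well plates, pin-transferred compound to 10 μM final, and pre-incubated for 1 hour at 37 °C before a PRR agonist was added and the cells incubated overnight. NF-κB activity was read from supernatant SEAP with QUANTI-Blue at 620 nm absorbance, and IRF activity from Lucia luciferase with QUANTI-Luc by luminescence. Each signal was expressed as fold change by dividing by the mean agonist-only control on the same plate. Two replicate plates were averaged, with errors obtained by propagation.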

[2] = tested on: RAW-Dual (murine macrophage reporter line); experiment: IRF reporter (Lucia luciferase) activity fold change vs agonist alone; higher = enhanced IRF activity
Outline: as §1

[3] = tested on: RAW-Dual (murine macrophage reporter line); experiment: viability score (confluency relative to resting cells, overnight) (fraction); higher = more viable, active = viable (0.7 or more)
Outline: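 Compound was added at a final 10 μM to RAW-Dual macrophages in 384-well plates and left overnight. Confluency was imaged with IncuCyte, and two masks were generated in IncuCyte software over all imaged wells. Each viability score is confluency relative to resting cells, and a compound met the cutoff only when both masks were above 70% of resting cells.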

[4] = agonist: CpG ODN 1826 0.5 ug/mL

| Compound | NF-kB reporter [1, 4] | NF-kB reporter ([1]; agonist: LPS 0.1 ug/mL) | NF-kB reporter ([1]; agonist: MPLA […]) | IRF reporter ([2]; agonist: 3'3'-cGAMP 10 ug/mL) | IRF reporter ([2]; agonist: LPS 0.1 ug/mL) | IRF reporter ([2]; agonist: MPLA […]) | viability score [3] |
| --- | --- | --- | --- | --- | --- | --- | --- |
| COc1ccc(C=CC(=O)Nc2sc(C(=O)OC(C)C)c(C)c2C(N)=O)cc1 | 0.846 ± 0.076 | 0.798 ± 0.045 | 0.958 ± 0.086 | 0.949 ± 0.043 | 1.44 ± 0.092 | 1.57 ± 0.17 | 1 (active) |
| CC(C)(C)C(=O)OCOP(=O)(COCCn1cnc2c(N)ncnc21)OCOC(=O)C(C)(C)C | 1.69 ± 0.25 | 1.36 ± 0.11 | 1.65 ± 0.1 | 1.81 ± 0.096 | 5.89 ± 0.5 | 3.2 ± 0.43 | 0.788 (active) |
| COc1cccc(N2CCN(C3CCN(CC4CCOCC4)CC3)CC2)c1 | 0.75 ± 0.078 | 1.03 ± 0.11 | 1.22 ± 0.17 | 0.901 ± 0.043 | 1.26 ± 0.23 | 1.42 ± 0.49 | 0.966 (active) |
| COc1ccc(CCn2c(C)c(C)n3c4c(=O)n(CCC(C)C)c(=O)n(C)c4nc23)cc1OC | 0.95 ± 0.07 | 1.01 ± 0.12 | 1.15 ± 0.14 | 1.03 ± 0.048 | 1.37 ± 0.24 | 1.57 ± 0.44 | 0.95 (active) |
| COc1ccc2oc(=O)c(C(=O)Nc3ccc(C(=O)O)cc3)cc2c1 | 0.909 ± 0.054 | 1.02 ± 0.1 | 0.953 ± 0.08 | 1.08 ± 0.035 | 1.17 ± 0.11 | 0.959 ± 0.13 | 0.987 (active) |
| CCOc1ccc2nc(N(CCCN(C)C)C(=O)c3ccc(Br)s3)sc2c1.Cl | 0.164 ± 0.014 | 0.836 ± 0.076 | 0.855 ± 0.13 | 0.406 ± 0.1 | 1.14 ± 0.071 | 0.533 ± 0.083 | 0.0434 (inactive) |
| CCCCC(=O)N(Cc1ccc(-c2ccccc2-c2nn[nH]n2)cc1)C(C(=O)O)C(C)C (configuration not stated) | 1.12 ± 0.27 | 0.965 ± 0.081 | 1.02 ± 0.082 | 0.71 ± 0.055 | 1.03 ± 0.14 | 1.04 ± 0.2 | 1 (active) |
| CC(=O)N(C=Cc1cc[n+](CCCS(=O)(=O)[O-])c2ccccc12)c1ccccc1 | 0.982 ± 0.1 | 1.05 ± 0.063 | 0.908 ± 0.094 | 1.01 ± 0.052 | 1.57 ± 0.16 | 1.25 ± 0.25 | 1.01 (active) |
| CCOc1ccc2nc(S(N)(=O)=O)sc2c1 | 0.804 ± 0.2 | 1.02 ± 0.051 | 0.985 ± 0.067 | 0.855 ± 0.029 | 0.897 ± 0.11 | 0.953 ± 0.2 | 1.01 (active) |
| CCCCc1c(CCC)c(=N)c2ccccc2n1C.I | 0.992 ± 0.098 | 1.18 ± 0.091 | 1.56 ± 0.15 | 1.09 ± 0.048 | 1.67 ± 0.22 | 2.14 ± 0.32 | 1.01 (active) |
| C#CCCCCCCCCCCCC(O)CC(O)COC(C)=O (configuration not stated) | 1.1 ± 0.34 | 1.06 ± 0.055 | 1.13 ± 0.083 | 0.832 ± 0.11 | 1.17 ± 0.19 | 1.41 ± 0.19 | 1 (active) |
| COc1cccc2cc(C(=O)NCc3nn(C4CCCC4)c(=O)c4ccccc34)oc12 | 0.976 ± 0.053 | 1.1 ± 0.086 | 0.846 ± 0.096 | 0.827 ± 0.062 | 1.2 ± 0.24 | 0.848 ± 0.39 | 1.02 (active) |
| c1ccc(CSc2nnc(-c3ccncc3)o2)cc1 | 1.08 ± 0.075 | 1.18 ± 0.073 | 1.44 ± 0.13 | 0.379 ± 0.017 | 0.65 ± 0.056 | 0.501 ± 0.068 | 0.988 (active) |
| Cc1ccc(Cn2c(N)nc3ccccc32)cc1 | 0.363 ± 0.067 | 1.21 ± 0.12 | 1.09 ± 0.098 | 1.07 ± 0.07 | 1.09 ± 0.23 | 1.37 ± 0.14 | 0.702 (active) |
| CC(=O)Oc1cc2c(s1)CCN(C(C(=O)C1CC1)c1ccccc1F)C2 (configuration not stated) | 0.988 ± 0.15 | 1.2 ± 0.36 | 0.844 ± 0.05 | 0.919 ± 0.035 | 1.28 ± 0.31 | 1.1 ± 0.18 | 0.985 (active) |
| Cc1ccc(O)c([C@H](CCN(C(C)C)C(C)C)c2ccccc2)c1.O=C(O)[C@H](O)[C@@H](O)C(=O)O | 0.67 ± 0.061 | 0.881 ± 0.081 | 1.26 ± 0.089 | 0.656 ± 0.042 | 0.951 ± 0.051 | 0.729 ± 0.073 | 0.979 (active) |
| CCC(CNC(=O)Cc1c(F)cccc1Cl)(OC)c1ccccc1 (configuration not stated) | 0.854 ± 0.06 | 0.911 ± 0.091 | 1.06 ± 0.062 | 0.955 ± 0.074 | 1.09 ± 0.2 | 1.17 ± 0.37 | 0.825 (active) |
| CCC(=O)N(CCC(c1ccccc1OC)C1CCOC(C)(C)C1)Cc1ccc(OC)cc1 (configuration not stated) | 0.907 ± 0.072 | 0.986 ± 0.059 | 0.938 ± 0.056 | 1.04 ± 0.055 | 1.23 ± 0.29 | 1.04 ± 0.088 | 1.01 (active) |
| CCOC(=O)c1cnn(CCOc2ccccc2)c1N | 1.05 ± 0.081 | 0.851 ± 0.079 | 1.02 ± 0.11 | 0.975 ± 0.052 | 1.22 ± 0.13 | 1.31 ± 0.2 | 1 (active) |
| CCOC(=O)C1CCCN(S(=O)(=O)Cc2ccccc2)C1 (configuration not stated) | 0.766 ± 0.067 | 0.879 ± 0.043 | 1.02 ± 0.089 | 0.814 ± 0.04 | 1.42 ± 0.096 | 1.53 ± 0.14 | 1.01 (active) |
| Cc1c(-c2ccccc2)nc2ccccc2c1C(=O)N1CCCC1 | 1.09 ± 0.095 | 1.13 ± 0.087 | 1.1 ± 0.069 | 1.01 ± 0.035 | 1.62 ± 0.18 | 1.24 ± 0.13 | 1.01 (active) |
| O=Cc1cn(CCOc2ccc(Br)cc2)c2ccccc12 | 1.25 ± 0.13 | 1.06 ± 0.054 | 1.59 ± 0.22 | 0.684 ± 0.033 | 0.674 ± 0.043 | 0.67 ± 0.085 | 0.977 (active) |
| COC(=O)C1=C(C)NC(C)=C(C(=O)OC)C1c1ccc(-c2ccc(Cl)cc2Cl)o1 | 1.01 ± 0.081 | 0.943 ± 0.064 | 0.922 ± 0.092 | 0.872 ± 0.022 | 1.23 ± 0.11 | 1.22 ± 0.22 | 1.02 (active) |
| O=C(c1ccc(OC(F)(F)F)cc1)N1CCC(Oc2cccnn2)CC1 | 1.04 ± 0.094 | 1.25 ± 0.1 | 0.926 ± 0.049 | 1.03 ± 0.073 | 1.08 ± 0.065 | 1.15 ± 0.087 | 1.01 (active) |
| CC1Cc2ccccc2N1C(=O)c1cc2n(n1)CCCO2 (configuration not stated) | 0.962 ± 0.076 | 0.949 ± 0.06 | 1.09 ± 0.12 | 0.903 ± 0.054 | 1.39 ± 0.082 | 1.44 ± 0.15 | 0.985 (active) |
| COc1ccc(-n2nc(C(N)=O)c3c2C(=O)N(c2ccc(N4CCCCC4=O)cc2)CC3)cc1 | 0.793 ± 0.076 | 0.859 ± 0.052 | 1.12 ± 0.12 | 0.994 ± 0.046 | 1.19 ± 0.073 | 1.33 ± 0.11 | 1.01 (active) |
